Cycloheximide cs – Cycloheximide Counterscreen for Small Molecule Inhibitors of Shiga Toxin. cell reporter, cycloheximide protein synthesis inhibition counterscreen. max response, %. 300,000 compounds, 12% hits; in the data active = max response mostly above about 13%, no sharp cut-off; inactive = mostly below about 14%; note: read at 38.3 µM for the half of the compounds with a filed dose; 0% is about no effect
MARV entry inh – qHTS for inhibitors of binding or entry into cells for Marburg Virus; Marburg virus pseudotyped entry inhibition, cell reporter; Potency, µM (titrated, usually from 37.8 µM), for the others: top-dose activity change, negative = inhibition, usual class: inhibitors; 300,000 compounds, 1.8% hits; calls by dose curve; tested in HEK293 cells; note: potency is the fitted concentration of half-maximal effect; % is set by controls: 0 for no effect and ±100 for the full control effect
Lassa entry inh – qHTS for Inhibitors of binding or entry into cells for Lassa Virus; 300,000 compounds, 1.2% hits; Lassa virus pseudotype entry inhibition, cell reporter; Potency, µM (titrated, usually from 37.9 µM), for inactives: top-dose activity change, negative = inhibition, hits mostly inhibitors; AID 540256, 2011; calls by dose curve; tested in HEK293 cells; note: potency is the fitted concentration of half-maximal effect; % is set by controls: 0 for no effect and ±100 for the full control effect; nearly all actives have a fitted effect of over 50% in size
Shiga inhibitor – A qHTS for Small Molecule Inhibitors of Shiga Toxin; inhibition, % at 38.7 µM; Vero cells, Shiga toxin protein synthesis inhibition reporter; 290,000 compounds, 9.2% hits; AID 2315, 2010; in the data active = inhibition mostly above about 28%, no sharp cut-off; inactive = mostly below about 43%; note: 0% is about no effect
The depositor's hits bear a star; ? = inconclusive; / = not tested or not shown; + = active, no number; [ ] = dose if it differs, or a comment. Compounds with a hit are over-represented: about 12% of the library has one in this group of screens.

SMILES	Cycloheximide cs	MARV entry inh	Lassa entry inh	Shiga inhibitor
Cc1cc(S(=O)(=O)NCc2ccccc2)ccc1OCC(=O)Nc1cccc([N+](=O)[O-])c1	3	12µM*	?	-3
COc1ccc(S(=O)(=O)n2nc(C)c(S(=O)(=O)N3CCCCC3)c2C)cc1	/	/	14%[46.1 µM]	/
CC(=O)c1cccc(NC(=O)NNC(=O)c2ccc3ccccc3c2)c1	1	/	/	-5
O=C(NCc1ccccn1)c1ccco1	4	-3%[46.1 µM]	-1%	8
COc1ccc2c(c1OC)C(=O)N1N=C(c3ccc(-c4ccccc4)cc3)CC21 (stereo not drawn)	1	-7%	-15%	-15
Cc1ccc(C(=O)NNC(=O)Cc2cccs2)cc1	20*	23%	5%	29
Cc1cnn(-c2cc(N/N=C/c3cccc(F)c3)ncn2)c1	-4	0%	-8%	-10
C/C(=N\Nc1cc(C)nc(-c2ccccc2)n1)c1cccc([N+](=O)[O-])c1	5	/	/	1
CCn1cnc2cc(NCc3ccc(N(C)C)cc3)ccc21	52*	?	?	154*
N#Cc1ccsc1NC(=O)COC(=O)c1cc(Br)ccc1O	45*	17%	4%	84*
COCc1nc2cccnc2n1C1CCN(S(=O)(=O)N(C)C)CC1	/	/	-5%[46.1 µM]	/
O=C(Nc1ccc(NC(=O)c2cccs2)cc1)c1cccnc1	2	/	/	-2
Cc1cc(N/N=C/c2ccccc2Br)nc2ccccc12	42*	?	0%	75*
CC1CC1C(=O)OCC(=O)Nc1ccc(N=Nc2ccccc2)cc1 (stereo not drawn)	55*	?	6%	93*
CCC(Oc1cc(Cl)ccc1Cl)C(=O)N1CCC2(CC1)OCCO2 (stereo not drawn)	31*	/	/	64*
COc1ccc(C)cc1NC(=O)NCc1cccn1Cc1ccccc1	/	/	22%[46.1 µM]	/
Cc1ccc(-c2cc(Cc3ccncc3)c(=O)[nH]n2)cc1	11*	?	-27%	7
O=C(Nc1cccc2cccnc12)C(Cl)(Cl)Cl	10	/	/	29
COc1ccc(C(=O)Cc2nnc(C)s2)cc1	48*	21%	10%	105*
O=Cc1ccnc(-c2ccc(OC(=O)c3ccco3)cc2)n1	14	?	-19%	10
COc1ccc(OCC(=O)NNC(=O)c2cccc(S(=O)(=O)N(C)C)c2)cc1	-2	1%	9%	-9
COc1ccc(NC(=O)N2CCc3ccccc3C2)cc1OC	9	/	/	9
CCc1ccc(NC(=O)CCc2c(C)nn(-c3ccc(N4CCOCC4)nn3)c2C)cc1	42*	/	/	45*
COc1ccc(Nc2nc(-c3ccc(OC)cc3)cs2)cc1	63*	/	/	70*
CCCCNC(=O)COC(=O)c1c2c(nc3ccccc13)/C(=C/c1cccs1)CC2	52*	?	?	104*
SMILES	Cycloheximide cs	MARV entry inh	Lassa entry inh	Shiga inhibitor
Fc1ccc(-n2c(-c3ccc4c(c3)OCO4)n[nH]c2=S)cc1Cl	11*	21%	4%	13
Cc1ccc(NC(=O)c2cc(C(C)(C)C)nn2Cc2ccccc2)cc1	12*	?	2.8µM*	4
CC(C)OC(=O)CSc1nnc(-c2ccccc2)n1N	-4	-1%	3%	-10
Cc1cccc(OCCNc2cc(N3CCOCC3)ccc2[N+](=O)[O-])c1	30*	?	16%	26*
OCc1nc2ccccc2n1CCCOc1ccccc1	30*	-27%	4%	35*
COc1ccc(C(=O)C2CCCN(C(=O)CCc3scnc3C)C2)c(C)c1 (stereo not drawn)	47*	4%[46.1 µM]	-22%[46.1 µM]	92*
Cc1ccc2cc3cc(C(=O)N4CCN(C(=O)c5ccco5)CC4)sc3nc2c1	19*	-4%[46.1 µM]	3%	28
Cc1ccc(CNC(=O)C(Cc2ccccc2)NS(=O)(=O)c2ccc(Br)s2)cc1 (stereo not drawn)	-5	?	-24%	0
COc1ccc(-c2[nH]c3c(c2-c2c(-n4cccc4)n(C)c(=O)[nH]c2=O)c(=O)[nH]c(=O)n3C)cc1F	/	-14%[46.1 µM]	2%[46.1 µM]	/
COc1ccc(C2CC(c3ccccc3)=NN2C(=O)COC(=O)/C=C/c2ccc(O)c(OC)c2)cc1 (stereo not drawn)	2	/	/	19
Cc1cc(C)c2nc(C)cc(Nc3ccc(C(=O)N(C)C)cc3)c2c1	-3	/	/	-15
COc1ccccc1C1=NN(C(=S)Nc2ccccc2)C(c2ccco2)C1 (stereo not drawn)	28*	?	?	51*
COCCNc1oc(-c2ccc(Cl)cc2)nc1C#N	38*	?	9%	70*
Fc1ccc(Nc2cccc3nccnc23)cc1	22*	?	-4%	47*
CCOC(=O)c1c(S(=O)(=O)N2CCCC(C(=O)N3CCN(c4ccc(F)cc4)CC3)C2)c(C)n(C)c1C (stereo not drawn)	/	/	23%[46.1 µM]	/
COc1ccc(Br)cc1CNC(=O)CN1C(=O)C(c2ccccc2)Oc2cccnc21 (stereo not drawn)	-5	/	/	6
Cc1ccc(S(=O)(=O)NC(C)(C)CSc2ccccn2)cc1	-2	-2%	4%	-11
COC(=O)c1ccc(OCC(=O)c2ccccc2)cc1	46*	?	-29%	67*
CC(C)Cn1c(N)c(C(=O)COC(=O)Cc2cccc(C(F)(F)F)c2)c(=O)n(C)c1=O	/	3%	-3%	/
Cc1cccc(OCC(=O)Nc2cc(C)on2)c1	16*	24%	8%	+
Cc1ccc(C(=O)N/N=C\c2cccnc2)s1	30*	/	/	55*
CC(C)(C)c1cc(NC(=O)c2ccco2)no1	44*	?	0%[46.1 µM]	81*
Cc1ccc(CNC(=O)CSc2n[nH]c(N)n2)cc1	-2	3%	-2%	-7
Cc1ccc(N(C(=O)c2snc(C(N)=O)c2N)C(C(=O)NC2CCCC2)c2ccco2)cc1 (stereo not drawn)	8	?	?	-3
Cc1cc(-c2nnc(SCC(=O)Nc3ccc(F)cc3F)n2N)n[nH]1	5	3%[46.1 µM]	13%[46.1 µM]	-2
SMILES	Cycloheximide cs	MARV entry inh	Lassa entry inh	Shiga inhibitor
Cc1ocnc1C(=O)Nc1ccc(Cl)cc1	44*	3%	?	122*
COc1ccc([C@H]2[C@H](C(=O)OC(C)(C)C)N3N=Cc4ccccc4C3C23C(=O)c2ccccc2C3=O)cc1OC (stereo partly drawn)	10	?	?	46
Cc1cc(=O)oc2cc(NC(=O)c3cc([N+](=O)[O-])ccc3N3CCOCC3)ccc12	5	?	/	2
Cc1nn2c(=O)cc(COC(=O)c3ccccc3NC(=O)C(C)Oc3ccccc3)nc2s1 (stereo not drawn)	/	/	11%[46.1 µM]	/
COCC=CC1=CC2=CC(=O)C(C)(OC(=O)c3cnc4ccccc4n3)C(=O)C2=CN1CCc1c[nH]c2ccccc12 (stereo not drawn)	/	22%[14.2 µM]	/	/
O=C(c1cc(F)c(F)cc1Cl)N1CCN(c2ncccn2)CC1	0	/	/	5
Cc1sc2nc3n(c(=O)c2c1C)Cc1ccccc1-3	34*	0%	/	77*
COc1cccc(/C(O)=C2/C(=O)C(=O)N(CCN3CCOCC3)C2c2cccs2)c1 (stereo not drawn)	23*	?	24%	20
CCOC(=O)c1ccc(NC(=S)N2CCN(CCNC3=CC(=O)CC(C)(C)C3)CC2)cc1	8	4%[46.1 µM]	19%	-6
COc1cccc(CNC(=O)Cc2ccc(OC)c(S(=O)(=O)N3CCOCC3)c2)c1	/	25%	?	/
CC1(C)NC(=O)N(C[C@@H](O)Cn2nnc3ccccc32)C1=O	/	-13%[46.1 µM]	/	/
